Bioassay records as filed in PubChem BioAssay.
aSyn 5UTR act: Activators via SNCA 5'UTR binding, MLPCN; activity score, % (tested at 7.5 µM), hits read low; 300,000 tested, 7.1% active; alpha-synuclein 5'UTR reporter, activators screen; in the data active = activity score below about -60%
A number is an active result; 0 = inactive. Only a sample is shown.

SMILES	aSyn 5UTR act
COc1ccccc1C(=O)N=c1sc2c(C)ccc(OC)c2n1C	-80
CCC(=O)n1nc(-c2ccc(Cl)cc2)nc1SC	-104
Cc1ccc(NC(=O)C(=O)N2CCCC2)cc1Cl	-107
Cc1ccccc1OCc1nnc(SCC(=O)Nc2ccc3nc(SCC(=O)Nc4ccccc4)sc3c2)n1C	-70.1
O=C(Nc1ccc2c(c1)OCCO2)N1CCOCC1	-80
Cc1noc(C)c1C(=O)OCC(=O)c1cc(C)n(Cc2ccccc2Cl)c1C	-98
Cc1sc2ncnc(N=Nc3c(O)[nH]c4ccccc34)c2c1C	-141
CN(C)c1ccc(/C=N/N2CCN(c3ccccn3)CC2)cc1	-126
Oc1ccc(-c2nnc(SCc3ccccc3)o2)cc1	-138.0
COc1ccc(Nc2nc(N)c3ccccc3n2)c(OC)c1	-197.9
N#C/C(=C\c1ccncc1)c1nc2ccccc2[nH]1	-77.2
CNc1nnc(-c2cc3cc(Cl)ccc3oc2=O)s1	-77
CC(C)c1ccc(NC(=O)COc2ccccn2)cc1	-130
Cc1cc2nc(C3CCN(Cc4nnnn4Cc4ccccc4)CC3)[nH]c2cc1C	0
COc1cccc(C(=O)Nc2ccc3[nH]c(=O)[nH]c3c2)c1OC	0
COc1ccc(/C=C2\N=C(SC)N(C)C2=O)cc1	-63
Fc1ccccc1/C=N/Nc1nc(-c2ccccn2)nc2ccccc12	0
CCOc1ccc2nc(NC(=O)C34CC5CC(CC(NC(C)=O)(C5)C3)C4)sc2c1	-131.9
Cc1ccc2oc(C(=O)NCC(c3ccco3)N(C)C)c(C)c2c1 (configuration not stated)	-73.1
Cc1cnc(NC(=O)c2cc3c(s2)CCCC3)s1	0
Cn1nc(C(=O)Nc2nc3ccccc3[nH]2)c2ccccc2c1=O	-144
O=Cc1ccccc1OCc1ccc2c(c1)OCO2	-257.7
CN(CCC#N)C(=O)CSc1ncnc2sc(-c3ccccc3)cc12	-106
CSc1ccc(/C=C/C(=O)c2ccc(O)cc2)cc1	-172.0
O=C(NCCSc1ccccc1)c1cncc(Br)c1	-132
SMILES	aSyn 5UTR act
O=C(N/N=C/c1cn(-c2ccccc2)nc1-c1ccc2c(c1)OCCO2)c1ccncc1	-99
COC(=O)c1ccc2c(c1)C(=O)/C(=C/c1ccc(O)cc1)O2	-118.2
CCOC(=O)c1ccc(Nc2nc(-c3cccnc3)nc3ccccc23)cc1	-103
COC(=O)c1ccccc1NC(=O)c1ccc2c(c1)CC(C)O2 (configuration not stated)	-64.9
Cc1ccc(NC(=O)c2ccc3c(c2)CCN3S(C)(=O)=O)cc1C	-111.6
CCc1ccc(NC(=O)c2ccc3ncsc3c2)cc1	-155
Cc1ccc(NC(=O)Nc2ccc3c(c2)OCO3)c(OC(F)F)c1	-106.2
CC(C)OC(=O)/C(=C\c1ccc2c(c1)c1ccccc1n2C)NC(=O)c1ccccc1	-112.8
CC#CCCCC(=O)Nc1ccccc1C(=O)O	-75
COc1ccc(OCc2cc(C(=O)NC(C)Cc3cnccn3)no2)c(Cl)c1 (configuration not stated)	-144
COc1cccc(-c2nnc(-c3ccc(C(F)(F)F)cc3)o2)c1OC	-125.2
CCc1ccc2[nH]c(=O)c(CN(CCN(CC)CC)C(=O)Nc3ccccc3OC)cc2c1	-62
N/C(=N\OC(=O)C12CC3CC(CC(C3)C1)C2)c1ccccn1	-110
CCOC(=O)C1=C(COC(=O)/C=C/c2ccccc2Cl)NC(=O)NC1C (configuration not stated)	-70
CC(C)CC(=O)Nc1cc2nn(-c3ccccc3)nc2cc1Cl	-135
c1ccc(-c2noc(C34CC5CC(CC(C5)C3)C4)n2)nc1	-209.1
CCCn1c(C)cc(C(=O)CSc2nc3ccccc3c(=O)n2Cc2ccco2)c1C	-218.9
c1ccc(Sc2cnc3ccccc3n2)cc1	-168.6
COc1ccc(/C(C)=N/NC(=O)c2nc(C)cc(C)n2)cc1	-114.3
CC(=O)Nc1ccc(-c2nnc(SCC(=O)Nc3ccc4c(c3)oc3ccccc34)n2C)cc1	-92.0
COc1ccccc1CNC(=O)CSc1ccsc1[N+](=O)[O-]	-114
CCOC(=O)c1cc(-c2ccc3c(c2)OCCO3)n[nH]1	-173.7
CC(=O)Nc1sc(N/N=C\c2ccccc2)nc1-c1cccs1	-113.9
COc1ccc2oc(C(=O)Nc3nc4ccccc4[nH]3)c(C)c2c1	-102
CN1CCN(S(=O)(=O)c2cccc(C(=O)Nc3sc4c(c3-c3nc5ccccc5[nH]3)CCCC4)c2)CC1	-109
SMILES	aSyn 5UTR act
COc1cccc(OC)c1C(=O)Nc1ccc2c(c1)Cc1ccccc1-2	-105.5
O=C(O)COc1cccc2ccccc12	-65
COc1ccccc1C(=O)Nc1sc2c(c1C(N)=O)CCCC2	-83
CCOc1ccc2nc3cc(NCc4ccc(OC)cc4)ccc3c(N)c2c1	0
CCN(CC)c1ccc(/C=C/c2cccc[n+]2C)c(OC)c1	0
c1ccc(CSc2nnc(Cc3ccccc3)o2)cc1	-71.4
Cc1ccsc1C(=O)OCC(=O)N1CCc2ccccc2C1	-126.2
O=C(CN1C(=O)S/C(=C\C=C\c2ccccc2)C1=O)Nc1ccc(O)cc1	-150
COc1ccc2nc(C)cc(N/N=C/c3ccc(F)cc3)c2c1	0
COc1ccc(-c2csc(NC(=O)c3ccc(S(C)(=O)=O)cc3)n2)cc1	-68
CCCCOc1ccc(-c2ncc(N)cn2)cc1	-95
CCOC(=O)c1ccc(-c2ccc(/C=N/NC(=O)c3cncc(Br)c3)o2)cc1	-164.1
CCCCOc1ncnc2c1[nH]c1ccccc12	-81
CCCOc1ccc(C(=O)Nc2cccnc2)cc1	-181
O=C(Nc1ccc(N2CCOCC2)cc1)Nc1ccc(Cl)c(Cl)c1	-139
COc1cccc(C(=O)Nc2nc3ccccc3s2)c1	-108.3
CCCCc1ccc(Nc2ncccc2C#N)cc1	-87
Cc1ccc(NC(=O)c2cnn(-c3ccccc3)c2C)c(C)c1	-212.4
COc1ccccc1Oc1ccc(N/C=C/C(=O)c2ccc(C)o2)cc1	-88.7
Cc1ccc(C=Nc2ccccc2C(N)=O)o1	-154.1
COc1ccccc1-c1nnc(NC(=O)C2=COCCO2)o1	-74.6
N=c1c(C(=O)NCCN2CCOCC2)cc2c(=O)n3ccccc3nc2n1CCc1ccccc1	-83
O=C(CCl)NC(Cc1ccccc1)c1ccccc1 (configuration not stated)	0
Nc1cccc(-c2nc3ccc(C(=O)c4ccccc4)cc3[nH]2)c1	-276
CCc1ccc(NC(=O)c2cnc3scc(C)n3c2=O)cc1	-247
COc1ccc(CCNC(=O)c2ccc3c(c2)OCCO3)cc1	-135.3
CCCCC(=O)Nc1ccccc1Oc1ccccc1	-123
CCOC(=O)c1c(C)[nH]c(C(=O)CSc2ccc(Cl)cc2)c1C	-130
CC(=O)Nc1ccc(O)c(-c2nc3ccccc3s2)c1	-326
COC(=O)c1ccc(N)c(N=CC2=C(O)CC(C)(C)CC2=O)c1	-171.9
